Source: PubChem (National Center for Advancing Translational Sciences (NCATS))
The list is not random: actives were taken first. Their share in the collection is about 4.3%.
Giardia kill: Giardia lamblia killing; Giardia lamblia trophozoite viability; activity change, % at 7.66 µM, hits read low; 340,000 compounds, 0.15% hits; in the data active = activity change below about -80%; inconclusive = between about -30% and that limit;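 note: parasites exposed to compound for two days anaerobically before the ATP read; % is set by controls: 0 for no effect and ±100 for the full control effect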
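Media and compound were dispensed first, then trophozoites at 100 cells/well; plates sat 48 hrs at 37 deg C without oxygen before ATP luminescence reagent was added and read after 15-30 min at room temperature.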
uPA generation: cell surface uPA generation inhibition. cell surface uPA generation assay, qHTS. Potency, µM (titrated, usually from 38.3 µM), without a hit: top-dose activity change, negative = inhibition, actives largely listed as inhibitors. 330,000 compounds, 0.31% hits; active = well fitted inhibition curve with a large enough effect; inconclusive = small, poorly fitted or top-dose-only effect; inactive = no such curve, though single readings can be large or run the other way; tested in mouse RAW 264.7 cells; note: potency is the fitted concentration of half-maximal effect; % is set by controls: 0 for no effect and ±100 for the full control effect; nearly all actives have a fitted effect of over 55% in size
SW480 rerep: inducers of DNA re-replication in SW480 colon cancer cells | SW480 DNA re-replication, Hoechst DNA content imaging, 48 h | Potency, µM (highest dose often 46.1 µM), inactives show top-dose re-replication activation, actives largely listed as activators | 340,000 compounds, 1.8% hits; note: potency is the fitted concentration of half-maximal effect; % of control where 0% means no effect; nearly all actives have a fitted effect of over 55% in size
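First, 250 cells per well were seeded. Next, compound or vehicle (23 nL) was pinned in, plates sat 48 hr at 37 C. Finally Hoechst was added for 40 min before fluorescence scanning.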
MCF10A rereplic: inducers of DNA re-replication in MCF 10A breast cells | Potency, µM (highest dose often 46.1 µM), inactives show at the top dose activity, positive = re-replication, usual class: activators | 350,000 compounds, 2.9% hits | MCF 10A DNA re-replication, Hoechst nuclear intensity, 48 h; note: potency is the fitted concentration of half-maximal effect; % of control where 0% means no effect; nearly all actives have a fitted effect of over 50% in size
Numbers without * were called inactive; i = inactive; ? = inconclusive; · = no result given; [ ] = dose if it differs, or a comment. Unless noted, calls come from the whole dose curve; as a rule, active = well fitted activation curve with a large enough effect; inconclusive = small, poorly fitted or top-dose-only effect; inactive = no such curve, though single readings can be large or run the other way.

SMILES	Giardia kill	uPA generation	SW480 rerep	MCF10A rereplic
CC(=O)Nc1ccc(S(=O)(=O)N[C@@H](C)C(=O)OCC(=O)Nc2ccc3c(c2)OCCO3)cc1	?	-7.1%	1.8%	12.8%
COc1ccc(C2C(C)C(=O)C(C)C(c3ccc(OC)cc3)N2N=O)cc1 (centres undefined)	-5.6	-0.7%	4.5%	1.2%
O=C(N=C1SC2CS(=O)(=O)CC2N1Cc1ccccc1Cl)C1CCCO1 (centres undefined)	11.6	6.6%	11.2%	6.5%
COc1cc(/C=N/n2cnnc2)ccc1OS(=O)(=O)c1ccccc1[N+](=O)[O-]	-20.9	1.3%	0.6%	6.5%
COc1cc(OC)cc(C(=O)NCCNc2nc3cc(C)cc(C)c3cc2C#N)c1	27.1	-11.9%	?	16.4µM*
Cc1sc2ncnc(N3CCC(C(=O)N4CC(C)SC4=Nc4ccc(Cl)cc4)CC3)c2c1C (centres undefined)	-6.1	-6.8%	-1.1%	-0.7%
COc1ccc(C(=O)N=c2nc(-c3ccccc3)n(-c3ccccc3)s2)cc1	39.6	·	·	·
CCC(=O)C1=C(c2ccc(OC)c(OC)c2)N(C(=O)CC)n2c(CC)nnc2S1	-2.0	·	·	·
CN(C)c1ccc(-c2cc3ccccc3c(=O)o2)cc1	-22.5	?	13µM*	14.6µM*
C#CCOCCOCCOCCNc1nc(N2CCN(C(=O)CCCCCCCCCCNC(=O)Cn3cc(CCCCCN)nn3)CC2)nc(N2CCN(C(=O)CCCCCCCCCCNC(=O)Cn3cc(C[C@@H](C)O)nn3)CC2)n1	11.9	-11.0%	0.7%	23.1µM*
COc1ccc(OCc2cc(C(=O)NCC(C)Oc3cccnc3)no2)c(Cl)c1 (centres undefined)	-6.0	1.5%	-0.5%	8.7%
O=C(Nc1nccs1)C1Cc2ccccc2CN1S(=O)(=O)c1ccc(F)cc1 (centres undefined)	-13.3	-3.8%	4.11µM*	425.2%[0.0737 µM]
CCN(C(=O)c1ccco1)c1nc(-c2ccc(OC)cc2)cs1	21.9	-1.0%	-0.3%	15.3%
CCOC(=O)CCc1c(C)c2ccc3c(c2oc1=O)CN(CCCO)CO3	9.7	2.1%	?	7.31µM*
CC(C)=CCC/C(C)=C/CNC(=O)C[C@H]1C[C@H](C(=O)N2CCOCC2)[C@@]2(CCC3CCCC3)c3[nH]c4cc(CCC(=O)N(C)C)ccc4c3CCN2C1=O	1.0	?	?	14.6µM*
N=c1c(S(=O)(=O)c2ccc(Cl)cc2)cc2c(=O)n3ccccc3nc2n1CCN1CCOCC1	2.0	-3.7%	12.0%	22.4%
N=C1N(c2ccccc2)C(=S)C(=Nc2ccccc2)N1c1ccccc1	5.8	-3.3%	?	18.4µM*
Cc1cc(NC(=O)C(C)SCC(=O)Nc2ccc(Br)cc2Br)no1 (centres undefined)	-3.9	-3.5%	2.4%	2.8%
CN1CCN(CCCN2c3ccccc3Sc3ccc(C(F)(F)F)cc32)CC1	-21.9	-3.3%	?	23.1µM*
CC(C)C(=O)N1CCN(c2ccc(NC(=O)c3ccc([N+](=O)[O-])o3)cc2Cl)CC1	-87.9*	-13.2%	15.1%	?
O=C1N[C@H]2CC=C[C@H]2Nc2ccccc21	3.5	?	?	?
CC(=O)N=c1c(C#N)cc2c(=O)n3cccc(C)c3nc2n1Cc1ccco1	-21.0	15.4%	0.581µM*	?
O=C(c1ccccc1)c1ccc(OCC(O)CNCc2ccc(F)cc2)cc1 (centres undefined)	10.8	0.5%	4.7%	19.3%
CC1(C)CC(=O)C(C2C3=C(CC(C)(C)CC3=O)Oc3ccccc32)C(=O)C1 (centres undefined)	-8.8	1.9%	-5.7%	4.2%
CC1CN(S(=O)(=O)c2cccc(C(=O)NCCCn3ccnc3)c2)CC(C)O1 (centres undefined)	0.3	3.0%	1.4%	3.9%
SMILES	Giardia kill	uPA generation	SW480 rerep	MCF10A rereplic
COc1ccc(N2CCN(C(=O)CCNS(=O)(=O)c3ccccc3)CC2)cc1	-7.4	-0.3%	26.7%	25.9µM*
CCOc1ncccc1C(=O)N1CCCSC1=Nc1ccc(C(C)=O)cc1	6.3	-4.7%	8.2%	0.92µM*
CC(C)c1c(C(=O)N/N=C/c2ccccc2OCc2c(F)cccc2Cl)nnn1-c1nonc1N	-1.3	-28.0%	9.2µM*	?
Cc1cc(/C=C2\SC(=Nc3ccc(F)cc3)NC2=O)c(C)n1-c1ccc(S(N)(=O)=O)cc1	12.7	-12.6%	8.2µM*	1.64µM*
CCC1(c2ccccc2)ON(c2c(Br)cccc2Br)C1=O (centres undefined)	-14.6	?	?	11.6µM*
COc1ccc(NC(=O)CCN2C(=O)C3C4CCC(C4)C3C2=O)cc1 (centres undefined)	-0.6	-4.0%	2.8%	-2.2%
O=C(C[C@H]1C[C@H](C(=O)N2CCOCC2)[C@@]2(CCC3CCCC3)c3[nH]c4ccc(Cl)cc4c3CCN2C1=O)NCCCn1ccnc1	-21.5	12.6µM*	3.6%	?
O=C(Cn1cccc1C(=O)c1ccccc1)NCCC1=CCCCC1	-5.1	3.3%	3.1%	1.7%[9.22 µM]
CN1CCC(Oc2ccc(Sc3ccccc3)cc2)CC1	-5.6	4.4%	10.8%	31.3%
Cc1ccc(CN(CC(=O)NCCc2ccccc2)C(=O)c2csnn2)cc1	-20.2	5.5%	10.8%	-14.2%
Cc1nc2nc(C)n(CCN3CCOCC3)c(=O)c2c(-c2cccc([N+](=O)[O-])c2)c1C(=O)CCCCCCCCCCN1CCC(c2ccccc2)(c2ccccc2)CC1	-13.7	-10.2%	0.6%	?
Cc1ccc2cc(C#N)c(N3CCCC3)nc2c1C	-4.2	9.1%	11.2µM*	?
CCCn1nc(NC(=O)C2CCCO2)c2cc3cccc(C)c3nc21 (centres undefined)	8.0	4.9%	2.06µM*	?
COc1ccc(OC)c(-c2csc(NC(=O)Cc3ccc(F)cc3)n2)c1	-0.2	-5.3%	?	?
O=C(O)CCn1c(-c2ccccn2)nc2ccccc21	-8.2	1.7%	-14.2%	-4.3%
CCN1C(=O)c2cccc3c(S(=O)(=O)N4CCCC4C(=O)O)ccc1c23 (centres undefined)	-9.2	-0.5%	18.4µM*	-14.4%
O=C(CN1C(=O)c2ccccc2S1(=O)=O)c1ccc2c(c1)OCCO2	?	2µM*	0.4%	16.1%
O=C(NN(c1ccccc1)c1ccccc1)c1ccc([N+](=O)[O-])o1	-89.3*	-7.8%	11.6µM*	?
CCOc1ccc(S(=O)(=O)NCc2cccnc2)cc1NC(=O)c1ccccc1F	-13.6	-15.0%	9.2µM*	13µM*
CCC1(C(N)=O)CC2C=CC1C2 (centres undefined)	-6.1	2.9%	-5.8%	0.1%
O=C(CNC(=O)c1ccc(Cl)cc1)NCc1ccccn1	1.3	7.6%	-17.7%	3.0%
COc1ccc(C2/C=C\CN(CC(C)C)C(Cc3ccccc3)C(=O)N2Cc2ccc(F)cc2)cc1 (centres undefined)	17.9	·	·	·
COc1ccc([C@H]2CC(=O)C=C(c3ccccc3Oc3ccccc3)C2)cc1	-1.3	11.7%	0.5%	21.8%
O=C(NCc1cccnc1)/C(=C\c1ccc(-c2cccc(Cl)c2)o1)S(=O)(=O)c1ccccc1	-10.3	?	?	7.31µM*
CC(=O)Oc1cc(C)c(OC(C)=O)c2ccccc12	·	·	26.6µM*	?
Cc1cc(C)n(S(=O)(=O)c2ccccc2[N+](=O)[O-])n1	-86.9*	-2.6%	-3.2%	-13.5%
